{
  "source": "PubChem BioAssay (NCI)",
  "note": "“And” between values parts separate entries of the source, which are not always exact repeats. Identical values can stand only once. This is part of a sample that, as a whole, favours compounds with a hit. Of some 83,000 tested, about 20% had one in any assay.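 How to read the values: 0–100, growth inhibition (40 = 60% inhibited); 0, no net growth; -100 to 0, cell death (-40 = 40% of starting cells died; -100 = all dead).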 The source made the active and inactive calls. The calls were made as follows: active = growth percent below 10; inactive = the rest.",
  "data": [
    {"test_system": "HCT-116 colon", "experiment": "NCI-60 one-dose screen, 48 h (100 = growth as untreated, 0 = no growth, -100 = all killed)", "settings": "10 µM unless noted", "values": [
      {"smiles": "COC(=O)c1ccccc1Cl", "growth": "100% (inactive)"},
      {"smiles": "CCC(C)NC(=O)c1ccccc1C", "note": "(stereo not drawn)", "growth": "98.3% (inactive)"},
      {"smiles": "COc1ccc(CCl)c(C)c1OC", "growth": "99.6% (inactive)"},
      {"smiles": "Cc1c(Cl)cc(Cl)c(N)c1Cl", "growth": "103% (inactive)"},
      {"smiles": "O=C1CCC(=O)N1CC1CC2CCC1C2", "note": "(stereo not drawn)", "growth": "106% (inactive) and 90.5% (inactive)"},
      {"smiles": "O=C(O)c1ccc2c3ccc(C(=O)O)c4c(C(=O)O)ccc(c5ccc(C(=O)O)c1c25)c43", "growth": "90.1% (inactive)"},
      {"smiles": "Cc1onc(-c2c(F)cccc2Cl)c1-c1ncc(-c2ccc(Cl)cc2)o1", "growth": "27.1% (inactive) and 16.6% (inactive)"},
      {"smiles": "CCCCCc1cc[n+](CC(=O)c2ccccc2)cc1", "growth": "95.3% (inactive) and 91.9% (inactive)"},
      {"smiles": "C(=N\\OCCc1ccccc1)/c1ccccn1", "growth": "112% (inactive) and 102% (inactive)"},
      {"smiles": "COc1cc([C@@H]2c3cc4c(cc3[C@H](O)[C@H]3COC(=O)[C@@H]23)OCO4)cc(OC)c1OC", "growth": "10.5% (inactive) and -40.7% (active)"},
      {"smiles": "COc1ccc(/C=N/NC(N)=S)cc1", "growth": "89.3% (inactive)"},
      {"smiles": "N=c1sc2ccccc2n1CC(=O)O", "growth": "95.7% (inactive)"},
      {"smiles": "O=C(O)/C=C/C=C/c1ccccc1", "growth": "101% (inactive) and 96% (inactive)"},
      {"smiles": "CC(C)(C)OC(=O)CC1(O)CCCCC1", "growth": "102% (inactive)"},
      {"smiles": "Cc1nc(Nc2ccc(Cl)cc2)c2cnn(-c3ccccc3)c2n1", "growth": "101% (inactive)"},
      {"smiles": "CC(=O)Oc1cc(C)c(OC(C)=O)c(C)c1C", "growth": "112% (inactive)"},
      {"smiles": "CCC(C)(O)CCC(C)(O)CC", "note": "(stereo not drawn)", "growth": "101% (inactive)"},
      {"smiles": "Clc1ccc2sc(-c3ccccc3)nc2c1", "growth": "94.9% (inactive)"},
      {"smiles": "Cc1ccc([N+](=O)[O-])cc1Br", "growth": "90.8% (inactive)"},
      {"smiles": "COCCCNC1=C(C#N)C(=O)NC(c2cccs2)S1", "note": "(stereo not drawn)", "growth": "103% (inactive)"},
      {"smiles": "OCCSc1ccc(Cl)cc1", "growth": "110% (inactive) and 94.4% (inactive)"},
      {"smiles": "Nc1[nH][nH]c(=O)c1N=Nc1ccccc1", "growth": "104% (inactive) and 102% (inactive)"},
      {"smiles": "CS(=O)(=O)c1nsc(N)n1", "growth": "103% (inactive)"},
      {"smiles": "Cc1cc(Cl)nc(Nc2ccccc2)n1", "growth": "93.1% (inactive)"},
      {"smiles": "O=C(O)C1CSCN1", "note": "(stereo not drawn)", "growth": "108% (inactive) and 94.4% (inactive)"},
      {"smiles": "C/C=C(/C(=O)NC(N)=O)C(C)C", "growth": "99.5% (inactive)"},
      {"smiles": "O=[N+]([O-])c1ccc(NC(c2ccccc2)c2ccc3cccnc3c2O)cc1", "note": "(stereo not drawn)", "growth": "28% (inactive)"},
      {"smiles": "CCCCC/C(C)=N\\NC(N)=S", "growth": "11.7% (inactive)"},
      {"smiles": "CC(C)(C)C1CCC(=NO)CC1", "note": "(stereo not drawn)", "growth": "96.8% (inactive)"},
      {"smiles": "CCOC(C)=N", "growth": "95.1% (inactive)"},
      {"smiles": "CN(C)C(=S)N(C)C", "growth": "99.3% (inactive)"},
      {"smiles": "NNC(=O)Nc1ccccc1", "growth": "101% (inactive)"},
      {"smiles": "COC(=O)c1cc(C(=O)OC)cc([N+](=O)[O-])c1", "growth": "95.3% (inactive)"},
      {"smiles": "OCCS", "growth": "103% (inactive)"},
      {"smiles": "COc1ccc(/C=N/Nc2nc3ccccc3s2)cc1", "growth": "83.3% (inactive)"},
      {"smiles": "Cc1cc(O)c(C(C)C)cc1N=O", "growth": "94.4% (inactive) and 93.8% (inactive)"},
      {"smiles": "O=C(c1ccccc1)C1(Br)CCCCC1", "growth": "104% (inactive)"},
      {"smiles": "COc1ccc2oc3c(ccc[n+]3C)c(=O)c2c1", "growth": "101% (inactive)"},
      {"smiles": "CCCC(=O)Oc1ccc(CC)cc1", "growth": "101% (inactive)"}
    ]},
    {"test_system": "HCC-2998 colon", "experiment": "NCI-60 one-dose screen, 48 h (100 = growth as untreated, 0 = no growth, -100 = all killed)", "settings": "10 µM unless noted", "values": [
      {"smiles": "COC(=O)c1ccccc1Cl", "growth": "105% (inactive)"},
      {"smiles": "CCC(C)NC(=O)c1ccccc1C", "note": "(stereo not drawn)", "growth": "96.7% (inactive)"},
      {"smiles": "COc1ccc(CCl)c(C)c1OC", "growth": "100% (inactive)"},
      {"smiles": "Cc1c(Cl)cc(Cl)c(N)c1Cl", "growth": "113% (inactive)"},
      {"smiles": "O=C1CCC(=O)N1CC1CC2CCC1C2", "note": "(stereo not drawn)", "growth": "106% (inactive)"},
      {"smiles": "O=C(O)c1ccc2c3ccc(C(=O)O)c4c(C(=O)O)ccc(c5ccc(C(=O)O)c1c25)c43", "growth": "76.9% (inactive)"},
      {"smiles": "Cc1onc(-c2c(F)cccc2Cl)c1-c1ncc(-c2ccc(Cl)cc2)o1", "growth": "61.2% (inactive) and 56.8% (inactive)"},
      {"smiles": "CCCCCc1cc[n+](CC(=O)c2ccccc2)cc1", "growth": "105% (inactive)"},
      {"smiles": "C(=N\\OCCc1ccccc1)/c1ccccn1", "growth": "105% (inactive) and 104% (inactive)"},
      {"smiles": "COc1cc([C@@H]2c3cc4c(cc3[C@H](O)[C@H]3COC(=O)[C@@H]23)OCO4)cc(OC)c1OC", "growth": "-10.3% (active) and -60.9% (active)"},
      {"smiles": "COc1ccc(/C=N/NC(N)=S)cc1", "growth": "90.7% (inactive)"},
      {"smiles": "N=c1sc2ccccc2n1CC(=O)O", "growth": "108% (inactive)"},
      {"smiles": "O=C(O)/C=C/C=C/c1ccccc1", "growth": "104% (inactive)"},
      {"smiles": "CC(C)(C)OC(=O)CC1(O)CCCCC1", "growth": "106% (inactive)"},
      {"smiles": "Cc1nc(Nc2ccc(Cl)cc2)c2cnn(-c3ccccc3)c2n1", "growth": "105% (inactive)"},
      {"smiles": "CC(=O)Oc1cc(C)c(OC(C)=O)c(C)c1C", "growth": "105% (inactive)"},
      {"smiles": "CCC(C)(O)CCC(C)(O)CC", "note": "(stereo not drawn)", "growth": "87.7% (inactive)"},
      {"smiles": "Clc1ccc2sc(-c3ccccc3)nc2c1", "growth": "103% (inactive)"},
      {"smiles": "Cc1ccc([N+](=O)[O-])cc1Br", "growth": "117% (inactive)"},
      {"smiles": "COCCCNC1=C(C#N)C(=O)NC(c2cccs2)S1", "note": "(stereo not drawn)", "growth": "108% (inactive)"},
      {"smiles": "OCCSc1ccc(Cl)cc1", "growth": "106% (inactive) and 108% (inactive)"},
      {"smiles": "Nc1[nH][nH]c(=O)c1N=Nc1ccccc1", "growth": "97.9% (inactive) and 104% (inactive)"},
      {"smiles": "CS(=O)(=O)c1nsc(N)n1", "growth": "98.4% (inactive)"},
      {"smiles": "Cc1cc(Cl)nc(Nc2ccccc2)n1", "growth": "98.6% (inactive)"},
      {"smiles": "O=C(O)C1CSCN1", "note": "(stereo not drawn)", "growth": "133% (inactive) and -20.6% (active)"},
      {"smiles": "C/C=C(/C(=O)NC(N)=O)C(C)C", "growth": "115% (inactive)"},
      {"smiles": "O=[N+]([O-])c1ccc(NC(c2ccccc2)c2ccc3cccnc3c2O)cc1", "note": "(stereo not drawn)", "growth": "29.8% (inactive)"},
      {"smiles": "CCCCC/C(C)=N\\NC(N)=S", "growth": "97.8% (inactive)"},
      {"smiles": "CC(C)(C)C1CCC(=NO)CC1", "note": "(stereo not drawn)", "growth": "107% (inactive)"},
      {"smiles": "CCOC(C)=N", "growth": "103% (inactive)"},
      {"smiles": "CN(C)C(=S)N(C)C", "growth": "103% (inactive)"},
      {"smiles": "NNC(=O)Nc1ccccc1", "growth": "113% (inactive)"},
      {"smiles": "COC(=O)c1cc(C(=O)OC)cc([N+](=O)[O-])c1", "growth": "99.2% (inactive)"},
      {"smiles": "OCCS", "growth": "93.9% (inactive)"},
      {"smiles": "COc1ccc(/C=N/Nc2nc3ccccc3s2)cc1", "growth": "104% (inactive)"},
      {"smiles": "Cc1cc(O)c(C(C)C)cc1N=O", "growth": "98.1% (inactive) and 102% (inactive)"},
      {"smiles": "O=C(c1ccccc1)C1(Br)CCCCC1", "growth": "101% (inactive)"},
      {"smiles": "COc1ccc2oc3c(ccc[n+]3C)c(=O)c2c1", "growth": "117% (inactive)"},
      {"smiles": "CCCC(=O)Oc1ccc(CC)cc1", "growth": "102% (inactive)"}
    ]}
  ]
}
